Drawing on PubChem BioAssay (NCI), this text covers growth for 27 compounds.

Structures are written as SMILES. Values joined by “and” are separate entries in the source; they are usually repeats but may differ in a detail not shown here. Identical values can stand only once. Compounds without any hit were thinned out: in the full panel of roughly 83,000, 20% have a hit.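 The test compound was applied at a single concentration to cells in 96-well plates for 48 hours, and percent growth was recorded.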 A number with no mark means an inactive call. Active and inactive are the calls of the source. The calls were made as follows: active = growth percent below 10; inactive = the rest.

What all share (assay): NCI-60 one-dose screen, 48 h (100 = growth as untreated, 0 = no growth, -100 = all killed)
What all share (conditions): 10 µM unless noted

The test system of test [1] is T-47D breast.
Test [2] deals with BT-549 breast.
Test [3] concerns MDA-MB-435 melanoma.
Test [4] has as its system SW-620 colon.
Test [5] has as its system MCF7 breast.
In test [6] the test system is HCT-116 colon.
Test [7] has as its system HCC-2998 colon.
The test system of test [8] is KM12 colon.
Test [9] relates to MDA-MB-468 breast.

For the compound `COc1cc(NC(=O)CSc2nnc(-c3ccc(-c4nc5ccc(Cl)cc5[nH]4)cc3)o2)cc(OC)c1OC`, the growth in [1] is 41.5%; in test [2], 70.7%; in test [3], -20.3% (active); in test [4] it was 40.1%; in test [5], 6.03% (active); in [6], 33.2%. The growth in [7] is 68.9%; in test [8], 30.8%; in test [9], 3.14% (active).

For `COc1ccc(-c2cc(C)nc3[nH]c(=O)sc23)cc1`, the growth in [1] was -15.1% (active); in test [2], 58.9%; in test [3] it was 78.7%; in test [4], 98.1%; in test [5] it was 83.8%; in test [6], 52.1%. The results for the growth in [7], in [8] and in [9] were 84.2%, 81.3% and 76%, respectively.

As for `O=C(N/N=C/c1ccc(Cl)o1)c1[nH]c2ccc(Br)cc2c1-c1ccccc1`, the growth was 29.8% in [1]; -25.9% (active) in test [2]; -47.9% (active) in test [3]; -29.6% (active) in test [4]; 1.67% (active) in test [5]; -56.1% (active) in [6]. Also, the growth was -26% (active) in test [7], 2.65% (active) in test [8] and -9.32% (active) in [9].

In the case of `CN(C)c1nc(NCCNS(=O)(=O)c2ccc(C3=Nc4c(N)nc(N)nc4NC(c4ccc(Cl)cc4)C3)cc2)nc(N2CCOCC2)n1` (stereo not drawn), the growth in test [1] was 43%; in test [2], 35.4%; in test [3] it was 60.1%; in test [4], 82.8%; in test [5], 22.4%; in test [6] it was 30.9%. In addition, the growth was 39.3% in test [7], 52.9% in test [8] and 6.95% (active) in [9].

Take `O=C1c2cccc3c(N4CCN(c5ccccc5)CC4)ccc(c23)C(=O)N1c1cccc(-c2nn(-c3ccccc3)cc2-c2nc3ccccc3s2)c1`: the growth in test [1] is 114%; in test [2] it was 126%; in test [3] it was 106%; in test [4], 98%; in [5], 81.2%; in test [6], 101%. For the same compound, the growth was 115% in test [7], 104% in test [8] and 96.9% in test [9].

Regarding `CN(C)CCCc1ccc(Nc2cnn(C)c(=O)c2Cl)cc1`, the growth was 98.2% in [1]; 115% in test [2]; 97.8% in [3]; 109% in test [4]; 80.8% in [5]; 95.5% in [6]. In addition, the results for the growth in [7], in test [8] and in test [9] were 118%, 111% and 82.8%, respectively.

For the compound `COc1ccc(NC(=O)Cn2c(/C=C/c3cccc(OC)c3)nc3ccccc3c2=O)cc1`, the growth is -15% (active) in test [1]; 73.8% in test [2]; 59.1% in [3]; 41.2% in test [4]; 30.4% in test [5]; 13.9% in [6]. Also, the results for the growth in test [7], in [8] and in test [9] were 92.5%, 82.5% and 71.4%, respectively.

For the compound `Clc1ccc2c(NCCNC34CC5CC(CC(C5)C3)C4)ccnc2c1`, the growth is -47.2% (active) in test [1]; -86.5% (active) in test [2]; -72.3% (active) in [3]; -47.1% (active) in [4]; -78.7% (active) in [5]; -40.1% (active) in test [6]. For the same compound, the growth was -89.5% (active) in test [7], -96.8% (active) in [8] and -92.3% (active) in test [9].

On to `CS(=O)(=O)Nc1cc(-c2ccc3ncnc(N4CCc5cc(F)c(Cl)cc54)c3c2)cnc1Cl`, for which the growth in test [1] was -9.78% (active); in test [2], -25.2% (active); in test [3], 3.42% (active); in [4], 32.7%; in test [5] it was 8.15% (active); in [6], 23.6%. The growth in test [7] was 16.5%; in test [8] it was 14.2%; in test [9], -60.2% (active).

In the case of `O=C1NC(=NC23CC4CC(CC(C4)C2)C3)N/C1=C\c1ccc2ncccc2c1`, the growth in test [1] is 22.5%; in [2], 16.2%; in test [3], -22.6% (active); in [4], 1.21% (active); in test [5] it was -11.4% (active); in test [6], 3.24% (active). The growth is 22.7% in test [7], 24.3% in test [8] and 19.4% in test [9].

For `O=C(c1ccc(Cl)cc1)C1[C@H](c2ccccc2Cl)[C@@H](c2ccccc2)NC12C(=O)Nc1ccc(Br)cc12` (stereo partly drawn), the growth in [1] is -83.4% (active); in [2], -95.1% (active); in test [3] it was -93.4% (active); in test [4], -84.1% (active); in test [5], -48.7% (active); in test [6] it was -98.9% (active). In addition, the growth was -94.2% (active) in test [7], -51.8% (active) in [8] and -83.2% (active) in test [9].

On to `COc1ccc([C@H]2C(C(=O)c3ccc(Cl)cc3)C3(N[C@@H]2c2ccccc2)C(=O)Nc2ccccc23)cc1` (stereo partly drawn), for which the growth in test [1] is 16.8%; in test [2], 84.3%; in [3] it was 23.4%; in test [4], 34.7%; in [5], 7.51% (active); in [6], 26.1%. Besides, the growth is 13.7% in test [7], 15.5% in test [8] and 28.5% in [9].

For the compound `Cc1ccc(C(=O)Nc2cc(-c3ccccc3)cc(C(F)(F)F)c2)cc1C#Cc1cnc2cccnn12`, the growth in test [1] was 42.3%; in test [2] it was 139%; in test [3], 45.3%; in [4], 66.7%; in test [5], 39.9%; in [6], 32.2%. Further, the growth in test [7] is 85.3%; in test [8], 41.9%; in test [9] it was 62.9%.

`COc1cc(/C=N/NC(=O)c2ccc(OCc3nc4ccc(Cl)cc4[nH]3)cc2)cc(OC)c1OC`: the growth in test [1] was 7.17% (active); in test [2], 22.9%; in test [3], 37.7%; in test [4], 40.8%; in test [5], 18.3%; in test [6], 22.8%. Further, the growth in test [7] is 61.2%; in [8] it was 43.3%; in test [9] it was 43.4%.

Take `CC1=C(C(=O)Nc2ccccc2)C(c2cccc(Cl)c2Cl)n2c(nc3ccccc32)N1` (stereo not drawn): the growth in test [1] is 67.4%; in test [2], 71%; in test [3], 26.5%; in [4] it was 56.5%; in test [5], 24.6%; in test [6], 29.6%. The growth in test [7] was 25.6%; in test [8] it was 32.9%; in [9], -32.2% (active).

For `COc1ccccc1/C=C/c1cccc(NC(=S)NCCCCN(C)C)c1`, the growth was -58.7% (active) in test [1]; -60.7% (active) in [2]; -91.6% (active) in [3]; 5.09% (active) in test [4]; -73.9% (active) in test [5]; -43.4% (active) in test [6]. In addition, the growth in [7] was -94.1% (active); in test [8], -52.9% (active); in test [9] it was -86% (active).

Regarding `Cc1nc(N)ncc1-c1ccc2ncnc(N3CCc4cc(F)c(Cl)cc43)c2c1`, the growth in test [1] was 28.1%; in [2], 66.8%; in test [3] it was 94.6%; in test [4], 85.2%; in test [5], 41.7%; in test [6], 70.4%. Also, the growth in [7] was 80.7%; in test [8] it was 88.2%; in test [9], -22.5% (active).

Turning to `OC(c1ccccc1)(c1ccccc1)C1CCN(c2ccc3nnc(Cl)n3n2)CC1`, the growth in [1] is 9.47% (active); in test [2] it was 2.56% (active); in test [3], 42.1%; in test [4], 56.6%; in test [5], 10.9%; in [6], 22.6%. The growth in [7] was 55.2%; in [8] it was 30.9%; in [9], 30.4%.

As to `CCOC(=O)/C(F)=C/C1CC1C(c1ccccc1)c1ccccc1` (stereo not drawn), the growth in test [1] is 70.7%; in test [2], 117%; in test [3], 84.8%; in [4] it was 75.1%; in test [5] it was 80.7%; in test [6] it was 62%. The growth in test [7] is 102%; in [8], 83.5%; in [9], 36.2%.

As for `CC1=C(C(=O)Nc2ccccc2)C(c2cccc3ccccc23)n2c(nc3ccccc32)N1` (stereo not drawn), the growth in [1] was 88.9%; in test [2] it was -2.15% (active); in test [3] it was 74.4%; in test [4], 67.6%; in test [5], 38.5%; in [6], 0.0484% (active). Besides, the growth in [7] is 90.5%; in [8], 89.9%; in test [9], 49.9%.

Regarding `COc1cc2cc(C(=O)N3C[C@@H](CCl)c4c3cc(OC(=O)N(CCC(=O)N3CCN(C)CC3)[C@H]3CCSSC3)c3ccccc43)[nH]c2c(OC)c1OC`, the growth in [1] was 8.8% (active); in test [2], -81.1% (active); in test [3], -48.5% (active); in [4] it was -42.4% (active); in test [5], -79.9% (active); in test [6], -41.4% (active). Also, the growth in test [7] was -94.3% (active); in test [8] it was -29% (active); in test [9], -91.5% (active).

Take `Nc1cc2ccccc2c(=O)n1NC(=O)c1ccccc1`: the growth is 77.7% in test [1]; 120% in test [2]; 99.8% in test [3]; 94.8% in test [4]; 53.8% in test [5]; 96.5% in test [6]. The growth in [7] was 120%; in [8] it was 97.7%; in [9] it was -35.4% (active).

For the compound `Cn1ncc2c(N)nc(Oc3ccccc3-c3ccccc3)nc21`, the growth in [1] is 31.9%; in [2], -1.44% (active); in [3] it was -38.2% (active); in [4], 25.2%; in test [5] it was 9.1% (active); in [6] it was 15.6%. The figures for the growth in test [7], in [8] and in [9] were 62.2%, 24% and -24.1% (active), respectively.

For the compound `Cn1cc(-c2cc(N)n3nc(-c4c[nH]c5ccc(Cl)cc45)cc3n2)c2cccnc21`, the growth was -65.9% (active) in test [1]; -77.1% (active) in test [2]; -84.2% (active) in test [3]; -72.8% (active) in test [4]; -81.2% (active) in test [5]; -90.7% (active) in test [6]. The growth in test [7] was -98.5% (active); in [8], -70.2% (active); in test [9], -93.7% (active).

Consider `CC(C)(C)c1ccc(OCc2nc3ccccc3n2-c2cccc(N)c2)cc1`, for which the growth in test [1] was 32.3% and 99.1%; in [2] it was 73.6% and 115%; in [3], 70.5% and 102%; in [4] it was 77% and 116%; in test [5], 32% and 92.1%; in [6], 56.8% and 104%. The growth in test [7] was 81.9% and 107%; in test [8], 54.5% and 105%; in test [9], 69% and 96.4%.

On to `COc1cc(C2CC(c3ccc(Cl)cc3)=Nc3c(N)nc(N)nc3N2)ccc1Oc1nc(Nc2ccc(F)cc2)nc(N(C)C)n1` (stereo not drawn), for which the growth is 71.3% in test [1]; 62.4% in test [2]; 44% in test [3]; 35.5% in test [4]; 2.22% (active) in [5]; -5.37% (active) in test [6]. Further, the values for the growth in [7], in [8] and in [9] were -3.35% (active), 32% and -22.4% (active), respectively.

Consider `COc1ccc(/C=C/C(=O)c2ccc(OC)c(S(N)(=O)=O)c2)c(C(F)(F)F)c1`, for which the growth in test [1] was 29.3%; in test [2] it was -78.9% (active); in [3], 63.6%; in [4], 7.45% (active); in test [5], 8.35% (active); in test [6], -44.3% (active). The figures for the growth in [7], in test [8] and in [9] were -95.4% (active), 6.97% (active) and 7.25% (active), respectively.
